PubChem BioAssay (Tox21)
Records with an inconclusive call do not appear. Entries that show only a call come without a potency. Activity calls are given as the source filed them. Calls follow the shape of the dose curve; as a rule, active = well fitted cell-killing curve with a large enough effect in the repeat runs; inconclusive = weak or mixed curves, or effect the other way; inactive = no such curve, though single readings can be large or run the other way.

Assay: qHTS assay to identify small molecule antagonists of the glucocorticoid receptor (GR) signaling pathway - cell viability counter screen (AID 720693); also: nearly all actives have a fitted effect of over 55% in size
Conditions: GR-bla HeLa viability, CellTiter-Glo luminescence, 18 h, with 5 nM dexamethasone present; series mostly up to 58.5 µM

Structure (SMILES)	Potency
Cc1ccccc1CCO	inactive
CC(=O)Oc1cccc2c1C(=O)c1c(OC(C)=O)cc(C(=O)O)cc1C2=O	inactive
O=C1OC(=O)C2CC=CCC12 (stereo not drawn)	inactive
C[C@H]1C[C@H]2[C@@H]3CCC4=CC(=O)C=C[C@]4(C)[C@@]3(F)[C@@H](O)C[C@]2(C)[C@@]1(O)C(=O)COP(=O)(O)O	inactive
CC(=O)Nc1cccc(N)c1	inactive
COc1ccc(CN(CCN(C)C)c2ncccn2)cc1	inactive
Nc1ccc(C(=O)Oc2ccccc2)c(O)c1	inactive
FC1(F)C(F)(F)C(F)(F)C2(F)C(F)(C1(F)F)C(F)(F)C(F)(F)C1(F)C(F)(F)C(F)(F)C(F)(F)C(F)(F)C12F (stereo not drawn)	inactive
CCCCCC1CCC(=O)O1 (stereo not drawn)	inactive

Assay: qHTS assay for identifying genotoxic compounds that show differential cytotoxicity against isogenic chicken DT40 cell lines with known DNA damage response pathways - wild type cell line (AID 743012); also: nearly all actives have a fitted effect of over 60% in size; also: potency is read from the fitted curve at half-maximal effect
Conditions: DT40 wild type chicken cells viability, CellTiter-Glo, 40 h; series mostly up to 68.4 µM
Method in brief: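 Wild type DT40, 300 cells/well, ~0.5 h settle at 37 C/5% CO2; compounds in DMSO added by pintool; 40 h at 37 C/5% CO2; CellTiter-Glo, 30 min RT; luminescence.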

Structure (SMILES)	Potency
CC(COc1ccccc1)NC(C)C(O)c1ccc(O)cc1 (stereo not drawn)	inactive
CC1=C(C)C(=O)C(C(CCCCCC(=O)O)c2ccccc2)=C(C)C1=O (stereo not drawn)	inactive
C[Si](C)(C)O[Si](C)(C)O[Si](C)(C)C	inactive
O=C(O)CNc1ccccc1	inactive
CCCCCCCCCCCC(=O)OCC	inactive
Clc1nc2ccccc2nc1Cl	inactive
O=[N+]([O-])c1ccc(Cl)cc1Cl	inactive
CC(C(=O)O)c1ccc(/C=C2\CCCCC2=O)cc1 (stereo not drawn)	inactive
CCCC1CCCC(=O)O1 (stereo not drawn)	inactive
CC(O)C(C)O (stereo not drawn)	inactive
COc1ccc(/C=C/c2cc(OC)cc(=O)o2)cc1	inactive
O=C(O)c1cc(C(=O)O)cc([N+](=O)[O-])c1	inactive
O=C(NC1CCN(CCc2c[nH]c3ccccc23)CC1)c1ccccc1	23.7 µM (active)
CC(=O)c1ccc(Cl)c(Cl)c1Cl	inactive
OCCCO	inactive
Cc1ccc2c(Cl)cc(Cl)c(O)c2n1	1.88 µM (active)
COc1ccc(/C=C/S(=O)(=O)NC(=O)c2ccc(C)cc2Cl)cc1	inactive
OCCc1ccncc1	inactive
CCOc1ccc(NC(C)=O)cc1N	inactive

Structure (SMILES)	Potency
C=CC(=O)OCCCCCCCCCC	inactive
CC(CCl)OC(C)CCl (stereo not drawn)	inactive
Nc1ccc(-c2ccc(F)cc2)cc1	68.6 µM (active)
CC(C)(C)c1ccc(CCC=O)cc1	inactive
CCC[Si](OC)(OC)OC	inactive
Nc1cccc2c(=O)[nH][nH]c(=O)c12	inactive
C/C(=C\C(C)CC(C)CC(C)C)C1CC(=O)OC1=O (stereo not drawn)	inactive
CCCCCCCCCCCCCCCCN	inactive
O=C(O)c1ccc2cc(O)ccc2c1	inactive
Cc1ccccc1CCO	inactive
CC(=O)Oc1cccc2c1C(=O)c1c(OC(C)=O)cc(C(=O)O)cc1C2=O	inactive
O=C1OC(=O)C2CC=CCC12 (stereo not drawn)	inactive
C[C@H]1C[C@H]2[C@@H]3CCC4=CC(=O)C=C[C@]4(C)[C@@]3(F)[C@@H](O)C[C@]2(C)[C@@]1(O)C(=O)COP(=O)(O)O	inactive
CC(=O)Nc1cccc(N)c1	inactive
COc1ccc(CN(CCN(C)C)c2ncccn2)cc1	inactive
Nc1ccc(C(=O)Oc2ccccc2)c(O)c1	29.8 µM (active)
FC1(F)C(F)(F)C(F)(F)C2(F)C(F)(C1(F)F)C(F)(F)C(F)(F)C1(F)C(F)(F)C(F)(F)C(F)(F)C(F)(F)C12F (stereo not drawn)	inactive
CCCCCC1CCC(=O)O1 (stereo not drawn)	inactive

Assay: qHTS assay for identifying genotoxic compounds that show differential cytotoxicity against isogenic chicken DT40 cell lines with known DNA damage response pathways - Rev3 mutant cell line (AID 743014); also: nearly all actives have a fitted effect of over 55% in size; also: potency is read from the fitted curve at half-maximal effect
Conditions: chicken DT40 Rev3-/- viability, CellTiter-Glo, 40 h; series mostly up to 68.4 µM

Structure (SMILES)	Potency
CC(COc1ccccc1)NC(C)C(O)c1ccc(O)cc1 (stereo not drawn)	inactive
CC1=C(C)C(=O)C(C(CCCCCC(=O)O)c2ccccc2)=C(C)C1=O (stereo not drawn)	inactive
C[Si](C)(C)O[Si](C)(C)O[Si](C)(C)C	inactive
O=C(O)CNc1ccccc1	inactive
CCCCCCCCCCCC(=O)OCC	inactive
Clc1nc2ccccc2nc1Cl	inactive
O=[N+]([O-])c1ccc(Cl)cc1Cl	inactive
CC(C(=O)O)c1ccc(/C=C2\CCCCC2=O)cc1 (stereo not drawn)	inactive
CCCC1CCCC(=O)O1 (stereo not drawn)	inactive
CC(O)C(C)O (stereo not drawn)	inactive
COc1ccc(/C=C/c2cc(OC)cc(=O)o2)cc1	inactive
O=C(O)c1cc(C(=O)O)cc([N+](=O)[O-])c1	inactive
O=C(NC1CCN(CCc2c[nH]c3ccccc23)CC1)c1ccccc1	33.5 µM (active)
CC(=O)c1ccc(Cl)c(Cl)c1Cl	inactive
OCCCO	inactive
Cc1ccc2c(Cl)cc(Cl)c(O)c2n1	2.37 µM (active)
COc1ccc(/C=C/S(=O)(=O)NC(=O)c2ccc(C)cc2Cl)cc1	inactive
OCCc1ccncc1	inactive
CCOc1ccc(NC(C)=O)cc1N	inactive

Structure (SMILES)	Potency
C=CC(=O)OCCCCCCCCCC	inactive
CC(CCl)OC(C)CCl (stereo not drawn)	inactive
Nc1ccc(-c2ccc(F)cc2)cc1	48.6 µM (active)
CC(C)(C)c1ccc(CCC=O)cc1	inactive
CCC[Si](OC)(OC)OC	inactive
Nc1cccc2c(=O)[nH][nH]c(=O)c12	inactive
C/C(=C\C(C)CC(C)CC(C)C)C1CC(=O)OC1=O (stereo not drawn)	inactive
CCCCCCCCCCCCCCCCN	inactive
O=C(O)c1ccc2cc(O)ccc2c1	inactive
Cc1ccccc1CCO	inactive
CC(=O)Oc1cccc2c1C(=O)c1c(OC(C)=O)cc(C(=O)O)cc1C2=O	inactive
O=C1OC(=O)C2CC=CCC12 (stereo not drawn)	inactive
C[C@H]1C[C@H]2[C@@H]3CCC4=CC(=O)C=C[C@]4(C)[C@@]3(F)[C@@H](O)C[C@]2(C)[C@@]1(O)C(=O)COP(=O)(O)O	inactive
CC(=O)Nc1cccc(N)c1	inactive
COc1ccc(CN(CCN(C)C)c2ncccn2)cc1	inactive
Nc1ccc(C(=O)Oc2ccccc2)c(O)c1	inactive
FC1(F)C(F)(F)C(F)(F)C2(F)C(F)(C1(F)F)C(F)(F)C(F)(F)C1(F)C(F)(F)C(F)(F)C(F)(F)C(F)(F)C12F (stereo not drawn)	inactive
CCCCCC1CCC(=O)O1 (stereo not drawn)	inactive
